Test results: PubChem BioAssay (NCI)
Values joined by “and” are separate entries in the source; they are usually repeats but may differ in a detail not shown here. Identical values can stand only once. About 83,000 compounds went through this panel and 20% of them were active in at least one assay; those are over-represented in the sample as a whole.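 A percent growth of 40 corresponds to 60% growth inhibition; 0 means no net growth; -100 means all cells died. Active threshold: below 10.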 Active and inactive are the calls of the source.

Test system: SK-OV-3 ovarian
Experiment: NCI-60 one-dose screen, 48 h (100 = growth as untreated, 0 = no growth, -100 = all killed)
Conditions: 1 µM

Structure (SMILES) | growth
CC/C(=C(\c1ccc(O)cc1)c1ccc(OCCN(C)C(=O)COCCNC(=O)Cc2ccc3c(c2)CN([C@@H]2CCC(=O)NC2=O)C3=O)cc1)c1ccccc1 | 81% (inactive)
CC/C(=C(\c1ccc(O)cc1)c1ccc(OCCN(C)C(=O)CCOCCNC(=O)c2ccc3c(c2)CN([C@@H]2CCC(=O)NC2=O)C3=O)cc1)c1ccccc1 | 82.7% (inactive)
CC/C(=C(/c1ccc(O)cc1)c1ccc(OCCN(C)C(=O)CCOCCNC(=O)Cc2ccc3c(c2)CN([C@@H]2CCC(=O)NC2=O)C3=O)cc1)c1ccccc1 | 88.7% (inactive)
CC/C(=C(/c1ccc(O)cc1)c1ccc(OCCN(C)C(=O)COCCOCCNC(=O)c2ccc3c(c2)CN([C@@H]2CCC(=O)NC2=O)C3=O)cc1)c1ccccc1 | 91.1% (inactive)
CC/C(=C(\c1ccc(O)cc1)c1ccc(OCCNC)cc1)c1ccccc1 | 84.4% (inactive)
CC/C(=C(/c1ccc(O)cc1)c1ccc(OCCN(C)C(=O)COCCOCCNC(=O)Cc2ccc3c(c2)CN([C@@H]2CCC(=O)NC2=O)C3=O)cc1)c1ccccc1 | 86.1% (inactive)

Same assay, conditions: 10 µM

Structure (SMILES) | growth
CC/C(=C(\c1ccc(O)cc1)c1ccc(OCCN(C)C(=O)COCCNC(=O)Cc2ccc3c(c2)CN([C@@H]2CCC(=O)NC2=O)C3=O)cc1)c1ccccc1 | 57.8% (inactive)
CC/C(=C(\c1ccc(O)cc1)c1ccc(OCCN(C)C(=O)CCOCCNC(=O)c2ccc3c(c2)CN([C@@H]2CCC(=O)NC2=O)C3=O)cc1)c1ccccc1 | 87.9% (inactive)
CC/C(=C(/c1ccc(O)cc1)c1ccc(OCCN(C)C(=O)CCOCCNC(=O)Cc2ccc3c(c2)CN([C@@H]2CCC(=O)NC2=O)C3=O)cc1)c1ccccc1 | 79.6% (inactive)
CC/C(=C(/c1ccc(O)cc1)c1ccc(OCCN(C)C(=O)COCCOCCNC(=O)c2ccc3c(c2)CN([C@@H]2CCC(=O)NC2=O)C3=O)cc1)c1ccccc1 | 92.8% (inactive)
CC/C(=C(\c1ccc(O)cc1)c1ccc(OCCNC)cc1)c1ccccc1 | 92.7% (inactive)
CC/C(=C(/c1ccc(O)cc1)c1ccc(OCCN(C)C(=O)COCCOCCNC(=O)Cc2ccc3c(c2)CN([C@@H]2CCC(=O)NC2=O)C3=O)cc1)c1ccccc1 | 71.6% (inactive)

Same assay, conditions: 10 µM unless noted

Structure (SMILES) | growth
N#CC1=C(c2cccs2)Nc2c(c(-c3ccccc3)nn2-c2ccccc2)C12C(=O)Nc1ccccc12 (centres undefined) | 28.4% (inactive)
O=C1CC(c2ccc(I)cc2)OC2C=Cc3ccccc3C12 (centres undefined) | 96.7% (inactive)
COc1ccc([C@H]2C(C(=O)c3ccc(Cl)cc3)C3(N[C@@H]2c2ccccc2)C(=O)Nc2ccccc23)cc1 (some centres undefined) | 72.5% (inactive)
COc1ccc2c(c1)N=c1c-2cc2c(O)[nH]c(=S)n2c1=O | 53.3% (inactive)
Cc1cc(N=C(N)c2ccccc2)ccc1OCCCCCCCCn1ccnc1 | 16.7% (inactive)
CS(=O)(=O)Nc1cc(-c2ccc3ncnc(N4CCc5cc(F)c(Cl)cc54)c3c2)cnc1Cl | -17.5% (active)
COc1cc(NC(=O)C(C)C)ccc1C(=O)NC(=S)Nc1ccc(S(N)(=O)=O)cc1 | 112% (inactive)
CC1=C(C(=O)OC(C)C)C(c2ccc(O)cc2)NC(=O)N1 (centres undefined) | 106% (inactive)
COc1cccc(/C=C/c2nc3ccccc3c(=O)n2CC(=O)Nc2ccccc2)c1 | 54.2% (inactive)
COC(=O)c1c(C(=O)OC)c2ccc3c4ccccc4ccc3n2c1C(=O)OC | 109% (inactive)
CCCCCCCCc1cccc(CC(=O)Nc2ccc(C)cc2C(=O)O)c1 | 89.2% [25 µM] (inactive)
O=C(c1cc2cc(OCCCN3CCC3)ccc2[nH]1)N1C[C@@H](CCl)c2c1cc(OCc1ccccc1)c1ccccc21 | -9.06% (active)
CC(C)(C)OC(=O)N1CCC2(CC1)Oc1ccccc1[C@H]1CC(c3ccc(Br)cc3)=NN12 | 79.1% (inactive)
COc1ccc(NC2=C(I)C(=O)C(C)=C(C)C2=O)cc1 | 91.8% (inactive)
CC[C@]12C=CCN3CC[C@@]4(c5ccc(OC)cc5N(C)[C@H]4[C@@](O)(C(=O)OC)[C@@H]1OC(=O)CCCC[P+](c1ccc(F)cc1)(c1ccc(F)cc1)c1ccc(F)cc1)[C@@H]32 | 41.4% (inactive)
FC(F)(F)c1cc2c(Cl)ncnc2n1CCN1CCCCC1 | 97.2% (inactive)

Structure (SMILES) | growth
O=C(CSc1nnc(-c2ccc(-c3nc4ccc(Cl)cc4[nH]3)cc2)o1)Nc1ccccc1 | 66.3% (inactive)
Cc1cccc(NCC(=O)N2CCN(c3ncnc4c3cnn4-c3ccccc3)CC2)c1 | 67.1% (inactive)
CS(=O)(=O)c1ccc(-n2nc(C(=O)NCc3ccccc3)cc2-c2ccc(Cl)cc2)cc1 | 104% (inactive)
CS(=O)(=O)Nc1cccc(-n2c(COc3ccc(OC(F)(F)F)cc3)nc3ccccc32)c1 | 76% (inactive) and 95.4% (inactive)
O=C(CSc1nc2sc3c(c2c(=O)n1-c1ccc(Cl)cc1)CCCC3)NNC(=O)c1ccc(Br)cc1 | 80.8% (inactive)
O=C(c1ccc(Cl)cc1)C1[C@H](c2ccccc2Cl)[C@@H](c2ccccc2)NC12C(=O)Nc1ccccc12 (some centres undefined) | 23.1% (inactive)
O=C1NC(=NC23CC4CC(CC(C4)C2)C3)N/C1=C\c1ccc2ncccc2c1 | -57.4% (active)
N#CC1=C(c2ccco2)Nc2c(c(-c3ccccc3)nn2-c2ccccc2)C12C(=O)Nc1ccc(Cl)cc12 (centres undefined) | 55.3% (inactive)
O=C(c1ccc(O)cc1)C1[C@H](c2ccccc2Br)[C@@H](c2ccccc2)NC12C(=O)Nc1ccccc12 (some centres undefined) | 70.5% (inactive)
c1ccc(CSc2nnc(-c3ccc4nc(-c5ccccc5)[nH]c4c3)o2)cc1 | 87% (inactive)
O=C(CSc1nnc(-c2ccc(-c3nc4ccccc4[nH]3)cc2)o1)Nc1ccccc1 | 84.7% (inactive)
CCCCCCCCCCCCCCCCCC(=O)Nc1ccc(OC)cc1 | 115% (inactive)
Nc1nn2c(-c3cc4ccccc4oc3=O)ccnc2c1N=Nc1ccccc1 | 60.1% (inactive)
O=C1NC(=S)/C(=C/c2cn(-c3ccccc3)nc2-c2ccccc2)S1 | 35.5% (inactive)
CC(Nc1ncnc2ccc(-c3ccc4oc(N)nc4c3)cc12)c1ccccc1 (centres undefined) | -22.2% (active)
O=C(N/N=C/c1ccsc1)c1[nH]c2ccc(Br)cc2c1-c1ccccc1 | -36.9% (active)
